Activity calls are given as the source filed them.
Key:
[1] = binders of probe aFSTL3 on microarray, primary screen, stem cell growth factor project, biochemical, small-molecule microarray, fluorescence 635/667 (AID 1064); details: higher = more signal;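 also: measures binding of the biotinylated anti-FSTL3 antibody to printed compounds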
[2] = binders from COS7 lysate, DM2A8 probe, primary screen, torsin A project, cell lysate, small-molecule microarray, fluorescence 635/667 (AID 1065); details: higher = more signal, COS7 lysate expressing mutant human TOR1A
[3] = binders of probe aFGF2 on microarray, primary screen, stem cell growth factor project, biochemical, small-molecule microarray, fluorescence 635/667 (AID 1067); details: higher = more signal;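 also: measures binding of biotinylated aFGF2 protein to printed compounds on slides; z-score merges feature fluorescence and signal-to-noise across triplicate slides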
[4] = binders of probe aFGF10 on microarray, primary screen, stem cell growth factor project, biochemical, small-molecule microarray, fluorescence 635/667 (AID 1071); details: higher = more signal;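 also: score merges 667 nm spot intensity and signal to noise from triplicate slides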
[5] = target: Neurogenic locus notch homolog protein 2 (Homo sapiens) (UniProt Q04721); experiment: Notch2 binders on small-molecule microarrays, primary screen, biochemical, small-molecule microarray, 635 nm fluorescence, stem cell growth factors (AID 1073); details: Notch2 binding, higher = more signal
Sequence of Neurogenic locus notch homolog protein 2 (Homo sapiens) (Q04721 whole entry, looked up, canonical isoform): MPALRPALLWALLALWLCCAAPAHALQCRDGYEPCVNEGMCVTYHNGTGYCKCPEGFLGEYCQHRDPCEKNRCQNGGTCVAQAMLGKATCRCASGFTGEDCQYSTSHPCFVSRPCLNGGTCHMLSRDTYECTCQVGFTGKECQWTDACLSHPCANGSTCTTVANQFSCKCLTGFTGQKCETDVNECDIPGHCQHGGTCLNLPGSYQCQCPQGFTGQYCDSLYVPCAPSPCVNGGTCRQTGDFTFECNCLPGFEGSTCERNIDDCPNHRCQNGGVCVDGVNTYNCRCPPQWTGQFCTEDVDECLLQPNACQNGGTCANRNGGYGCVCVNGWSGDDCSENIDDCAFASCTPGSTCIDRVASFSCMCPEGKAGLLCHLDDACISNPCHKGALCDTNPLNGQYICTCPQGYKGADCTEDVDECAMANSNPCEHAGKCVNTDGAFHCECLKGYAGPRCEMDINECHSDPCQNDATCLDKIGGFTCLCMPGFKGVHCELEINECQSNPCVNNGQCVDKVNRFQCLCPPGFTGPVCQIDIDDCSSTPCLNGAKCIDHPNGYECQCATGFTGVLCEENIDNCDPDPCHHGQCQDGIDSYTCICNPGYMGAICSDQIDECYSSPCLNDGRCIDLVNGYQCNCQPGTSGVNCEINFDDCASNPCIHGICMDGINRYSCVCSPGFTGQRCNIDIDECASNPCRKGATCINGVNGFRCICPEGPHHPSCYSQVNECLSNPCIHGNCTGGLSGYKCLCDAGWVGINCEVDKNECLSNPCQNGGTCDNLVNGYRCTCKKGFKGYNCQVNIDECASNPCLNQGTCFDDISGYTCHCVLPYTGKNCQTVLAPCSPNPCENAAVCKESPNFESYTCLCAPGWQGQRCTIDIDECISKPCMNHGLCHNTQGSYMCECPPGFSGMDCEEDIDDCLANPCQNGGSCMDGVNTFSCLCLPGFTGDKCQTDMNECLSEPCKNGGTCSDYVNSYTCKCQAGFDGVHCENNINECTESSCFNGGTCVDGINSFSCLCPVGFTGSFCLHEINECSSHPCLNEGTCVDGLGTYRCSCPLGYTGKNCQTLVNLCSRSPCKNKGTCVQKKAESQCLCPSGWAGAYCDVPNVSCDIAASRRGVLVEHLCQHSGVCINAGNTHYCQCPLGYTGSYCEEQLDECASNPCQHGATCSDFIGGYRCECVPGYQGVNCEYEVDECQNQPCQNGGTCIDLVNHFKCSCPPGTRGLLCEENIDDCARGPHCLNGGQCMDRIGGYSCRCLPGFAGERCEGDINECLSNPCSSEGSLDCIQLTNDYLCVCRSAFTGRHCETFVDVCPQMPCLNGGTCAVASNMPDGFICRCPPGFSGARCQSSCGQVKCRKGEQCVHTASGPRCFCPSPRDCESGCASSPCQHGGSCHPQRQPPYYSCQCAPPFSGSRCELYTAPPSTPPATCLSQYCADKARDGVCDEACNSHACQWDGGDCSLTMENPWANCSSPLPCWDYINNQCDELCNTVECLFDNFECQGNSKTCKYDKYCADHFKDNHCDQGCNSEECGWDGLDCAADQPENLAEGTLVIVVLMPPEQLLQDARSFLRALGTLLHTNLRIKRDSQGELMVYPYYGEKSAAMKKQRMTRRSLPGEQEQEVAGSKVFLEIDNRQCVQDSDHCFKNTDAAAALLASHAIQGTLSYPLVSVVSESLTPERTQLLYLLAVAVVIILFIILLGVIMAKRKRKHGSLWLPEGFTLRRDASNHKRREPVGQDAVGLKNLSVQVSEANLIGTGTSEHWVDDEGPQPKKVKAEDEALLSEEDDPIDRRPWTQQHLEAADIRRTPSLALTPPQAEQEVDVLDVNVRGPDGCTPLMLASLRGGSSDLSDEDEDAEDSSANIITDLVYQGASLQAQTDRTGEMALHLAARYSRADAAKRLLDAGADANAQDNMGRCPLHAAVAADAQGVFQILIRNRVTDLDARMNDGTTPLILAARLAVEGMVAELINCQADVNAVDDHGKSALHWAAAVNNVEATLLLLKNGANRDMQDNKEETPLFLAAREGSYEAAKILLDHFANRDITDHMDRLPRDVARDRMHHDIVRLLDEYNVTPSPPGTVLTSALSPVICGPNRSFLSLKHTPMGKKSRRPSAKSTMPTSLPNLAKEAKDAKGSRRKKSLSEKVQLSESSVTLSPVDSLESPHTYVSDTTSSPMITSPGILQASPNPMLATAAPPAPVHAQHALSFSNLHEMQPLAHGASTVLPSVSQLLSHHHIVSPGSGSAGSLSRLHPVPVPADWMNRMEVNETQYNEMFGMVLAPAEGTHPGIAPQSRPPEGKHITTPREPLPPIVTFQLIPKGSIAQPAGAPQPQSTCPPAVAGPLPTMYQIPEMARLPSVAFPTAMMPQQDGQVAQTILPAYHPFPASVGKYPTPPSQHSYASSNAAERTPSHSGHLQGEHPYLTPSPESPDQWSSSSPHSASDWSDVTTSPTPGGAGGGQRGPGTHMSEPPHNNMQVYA

[6] = target: Pro-neuregulin-1, membrane-bound isoform (Homo sapiens) (UniProt Q02297); experiment: NRG1 binders on small-molecule microarrays, primary screen, psychiatric disease protein project, biochemical, small-molecule microarray, fluorescence 635/667 (AID 1075); details: NRG1 binding, 635 nm fluorescence, higher = more signal;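 also: score combines 667 nm spot fluorescence with signal to noise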
Sequence of Pro-neuregulin-1, membrane-bound isoform (Homo sapiens) (Q02297 whole entry, looked up, the tested form may be a part, canonical isoform): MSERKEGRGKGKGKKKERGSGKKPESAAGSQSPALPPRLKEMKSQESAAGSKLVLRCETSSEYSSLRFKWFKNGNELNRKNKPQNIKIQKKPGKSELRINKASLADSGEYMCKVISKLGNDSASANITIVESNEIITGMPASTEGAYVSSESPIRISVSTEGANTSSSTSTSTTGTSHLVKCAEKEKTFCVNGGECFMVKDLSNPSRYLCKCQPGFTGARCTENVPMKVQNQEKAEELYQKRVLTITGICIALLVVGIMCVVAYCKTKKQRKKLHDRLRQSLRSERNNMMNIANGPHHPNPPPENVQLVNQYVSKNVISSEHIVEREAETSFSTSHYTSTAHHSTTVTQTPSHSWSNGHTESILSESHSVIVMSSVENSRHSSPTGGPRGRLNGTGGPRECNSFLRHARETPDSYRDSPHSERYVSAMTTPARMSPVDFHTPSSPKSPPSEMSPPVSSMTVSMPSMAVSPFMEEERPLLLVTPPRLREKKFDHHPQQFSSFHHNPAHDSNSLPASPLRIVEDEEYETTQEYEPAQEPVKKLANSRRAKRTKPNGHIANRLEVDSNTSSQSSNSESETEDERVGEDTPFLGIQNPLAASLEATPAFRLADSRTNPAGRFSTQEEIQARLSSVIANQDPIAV

[7] = tested on: Neuregulin-1 EGF-like domain; experiment: binders of neuregulin-1 EGF-like domain, primary screen, biochemical, small-molecule microarray, 635 nm fluorescence (AID 1081); details: small-molecule microarray binding, higher = more signal;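 also: binding of the protein to compounds printed on small-molecule microarray slides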
[8] = FRG1 promoter luciferase signal modulators, primary screen, FRG1 inhibition for FSHD, cell-based, C2C12 myotubes, firefly/Renilla luciferase, luminescence (AID 1084); details: higher = more signal, called active from +8 up or from −8 down
[9] = binders of probe aFST on microarray, primary screen, stem cell growth factor project, biochemical, small-molecule microarray, fluorescence 635/667 (AID 1086); details: higher = more signal;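 also: score merges 667 nm fluorescence with signal-to-noise of each printed compound spot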
[10] = binders of probe aHhip on microarray, primary screen, stem cell growth factor project, biochemical, small-molecule microarray, fluorescence 635/667 (AID 1087); details: higher = more signal;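 also: score merges spot fluorescence at 667nm with spot signal to noise ratio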

SMILES | composite z-score [1] | composite z-score [2] | composite z-score [3] | composite z-score [4] | composite z-score [5] | composite z-score [6] | composite z-score [7] | z-score [8] | composite z-score [9] | composite z-score [10]
[N-]=[N+]=NCc1ccccc1C[C@]1(C(=O)NCC(O)CO)N=C(c2ccc(OCCCO)cc2)O[C@H]1c1ccccc1N=[N+]=[N-] (stereo not given in full) | 1.55 | 0.459 | -0.01 | 0.77 | 0.814 | 1.17 | 0.731 | -0.5 (inactive) | 0.575 | -0.194
COc1ccc([Si](C)(C)[C@@H]2[C@@H](CC(=O)N3CCC[C@H]3CO)O[C@]3(C(=O)N(C)c4c(Br)cc(C)cc43)[C@H]2C)cc1 | -0.438 | 0.264 | -0.105 | 0.113 | 1.04 | 0.776 | 0.9 | -1.53 (inactive) | 0.219 | -0.0427
CS(=O)(=O)CCOC(=O)C1=CC(CCCO)=CC(c2cccs2)N(Cc2cc3c(cc2Br)OCO3)C=C1C(=O)OCCS(C)(=O)=O (stereo not given) | -0.281 | 0.24 | 0.0737 | 0.517 | 1.5 | 1.88 | 1.31 | -1.91 (inactive) | 0.827 | 0.463
C=CC[C@@]1(C(=O)N2CCOCC2)N=C(c2ccc(OCCCO)cc2)O[C@@H]1c1ccccc1N=[N+]=[N-] | 0.529 | 0.985 | -0.0073 | 0.853 | 1.53 | 1.44 | 1.19 | -0.469 (inactive) | 0.993 | 0.21
COCC(=C=CC[C@H](O)c1ccc(OCCO)cc1)C[C@H](O)c1cc(Cl)cc(Cl)c1O | -0.327 | 0.95 | -0.0125 | 0.754 | 0.623 | 0.458 | 1.16 | -3.67 (inactive) | 0.582 | 0.0505
CCOC(=O)[C@H]1C[C@H]2O[C@@]23C[C@H]1C(=O)N1CCCC1[C@@H]3O[Si](C)(C)C(C)(C)C (stereo not given in full) | -0.328 | -0.537 | -0.104 | -0.101 | -0.547 | -0.333 | -0.76 | -0.184 (inactive) | 0.0204 | 0.0274
COc1cc(CO)ccc1OC(C)=O | -0.651 | 0.336 | -0.0279 | 0.28 | 0.382 | 0.34 | 0.707 | -0.847 (inactive) | 0.195 | 0.122
Cc1ccc(S[C@]2(C(=O)NC3CC3)CC(=O)N(Cc3ccccc3)[C@@H]2c2ccc(CO)cc2)cc1 | 0.462 | -1.21 | -0.118 | -0.0824 | -0.764 | -0.419 | 0.0059 | -1.17 (inactive) | 0.135 | -0.247
O=c1cccc(C=Cc2ccccc2)o1 | 0.236 | -0.609 | -0.144 | -0.0239 | -1.03 | -0.458 | -0.0882 | 0.242 (inactive) | -0.369 | -0.0994
O=C1N(CCS(=O)(=O)c2ccccc2)Cc2ccccc2C[C@]12N=C(c1ccc(OCCCO)cc1)O[C@@H]2c1ccccc1 | 1.36 | 0.97 | 0.0901 | -0.0674 | 0.633 | 1.33 | 1.31 | -0.436 (inactive) | 0.607 | -0.27
CC=CC(O)C1C=CC2C(=O)N(c3ccccc3)C(=O)C2N1Nc1ccc(C(C)C)cc1 (stereo not given) | 0.0035 | 0.238 | 0.125 | 0.771 | 1.65 | 1.52 | 1.26 | 0.715 (inactive) | 1.16 | -0.0024
Cc1cc(C)c(C(O)C2C=CC3C(=O)N(c4ccccc4)C(=O)C3N2Nc2ccc(C#N)cc2)c(C)c1 (stereo not given) | 0.624 | 0.36 | 0.111 | 0.783 | 1.58 | 1.74 | 1.15 | -1.08 (inactive) | 1.73 | 0.167
C=C(CCCC)C(=O)CC[C@H](OC(=O)c1cccnc1)c1cccc(OCCO)c1 | 0.17 | -0.218 | -0.157 | 0.387 | -0.818 | 0.941 | 0.762 | -0.594 (inactive) | 0.0945 | -0.236
O=C1C2C=CC(C(O)c3ccc(F)cc3)N(Nc3ccccc3)C2C(=O)N1c1ccccc1 (stereo not given) | 0.719 | 0.616 | 0.0332 | 0.407 | 0.314 | 0.828 | 1.14 | -1.65 (inactive) | 0.593 | 0.0053
CC(C)C[C@@H]1NC(=O)[C@H]2C[C@@H](C(=O)NCCCCCCNC(=O)CS)[C@@H](c3cccc(OCCO)c3)N2C1=O | -0.206 | 0.0281 | -0.0493 | 0.43 | 1.39 | 1.24 | 1.32 | -0.154 (inactive) | 0.752 | -0.0645
CCCCC(CC)C(O)C1C=CC2C(=O)N(c3ccccc3)C(=O)C2N1Nc1ccccc1 (stereo not given) | 0.0807 | 0.34 | 0.0472 | 0.698 | 1.46 | 0.796 | 1.06 | -0.274 (inactive) | 1.1 | -0.0618
CC(C)NC(=O)[C@@H]1c2ccccc2C(=O)N(Cc2ccccc2Cl)[C@H]1c1ccc(CO)cc1 | 0.717 | 0.337 | -0.145 | -0.277 | -0.387 | 1.49 | 1.39 | -1.84 (inactive) | -0.216 | -0.137
Cc1ccc(F)cc1S(=O)(=O)N[C@@H]1CCN(Cc2ccc(-c3ccccc3)cc2)C1 | 0.111 | 0.504 | -0.0894 | 1.04 | 0.332 | 0.0558 | 1.07 | -1.72 (inactive) | 0.204 | 0.107
O=C(CS)NCCCCCCNC(=O)[C@H]1C[C@H]2C(=O)N3CCC[C@H]3C(=O)N2[C@H]1c1cccc(OCCO)c1 | 0.255 | 0.7 | -0.0802 | 0.635 | 0.698 | 1.23 | 1.4 | 0.865 (inactive) | 0.189 | 0.235
C[C@]1(C(=O)NCc2ccccc2)c2ccccc2C(=O)N(Cc2cc(F)cc(C(F)(F)F)c2)[C@H]1c1ccc(CO)cc1 | 0.46 | -0.512 | -0.0894 | -0.0459 | -0.706 | -0.353 | 1.26 | -3.12 (inactive) | -0.344 | -0.0994
C=CCOC(=O)[C@H]1[C@@H]2C(=O)O[C@@H](c3ccccc3)[C@@H](c3ccccc3)N2[C@@H](c2ccc(OCCOC(=O)[C@@H]3C[C@@H]4C(=O)N5CCC[C@H]5C(=O)N4[C@@H]3c3ccc(O)cc3)cc2)[C@]12C(=O)Nc1ccccc12 | -0.212 | 0.434 | -0.108 | 0.282 | 0.356 | 0.771 | 1.28 | -0.105 (inactive) | 0.328 | -0.249
COCCOC(=O)N1C(=O)[C@@]2(c3cc(C#CCCO)ccc31)[C@H](c1ccc(O)cc1)N1[C@H](c3ccccc3)[C@H](c3ccccc3)OC(=O)[C@H]1[C@@H]2C(N)=O | 1.04 | 0.751 | -0.0173 | 0.203 | -0.982 | 1.08 | 1.42 | -0.966 (inactive) | 0.102 | 0.113
C=CCN1C(=O)[C@]2(O[C@H](CCO)[C@@H]([Si](C)(C)c3ccc(OC)cc3)[C@@H]2C)c2cc(NC(=O)[C@H](C)O)ccc21 | -0.561 | 0.363 | -0.0158 | 1.08 | 0.327 | 1.35 | 1.2 | -3.94 (inactive) | -0.412 | -0.216
C=C(COC)/C(=C/C[C@H](OC(=O)c1ccncc1)c1cccc(OCCO)c1)c1cc(C(=O)OC)ccc1OC | -0.282 | 0.635 | -0.116 | 0.783 | 0.0724 | 0.555 | 1.27 | -0.889 (inactive) | -0.0832 | 0.0505
COC(=O)[C@]1(Cc2ccccc2N=[N+]=[N-])N=C(c2ccc(OCCCO)cc2)O[C@@H]1c1ccccc1N=[N+]=[N-] | -0.13 | -0.126 | -0.0512 | -0.102 | 0.374 | 0.46 | 1.1 | 3.58 (inactive) | 0.197 | -0.0994
COC(=O)[C@@]1(Cc2ccccc2)[C@H]2c3cc(C(=O)N4CCCC4)n(Cc4ccc(C)o4)c3C[C@H]2CN1C(=O)c1ccccc1 | 0.385 | 0.225 | -0.162 | 0.0426 | 1.54 | 1.37 | 0.476 | 0.0318 (inactive) | 0.935 | 0.259
COc1c(C)cc(-c2cc3c(c(-c4ccc(Oc5ccccc5)cc4)n2)[Si](C(C)C)(C(C)C)OC3)cc1C | -0.128 | -0.0685 | -0.147 | -0.114 | 0.104 | -0.0614 | -1.06 | 0.643 (inactive) | 0.0723 | -0.353
C=CC[C@@]1(C(=O)O)N=C(c2ccc(OCCCO)cc2)O[C@@H]1c1ccccc1N=[N+]=[N-] | 1.44 | -0.0147 | -0.0112 | 0.484 | 0.0707 | 0.915 | 1.07 | 4.25 (inactive) | 0.965 | 0.421
C=CC[C@@H](OC(=O)Nc1ccc(OC)cc1)c1ccc(O)c2ccccc12 | -0.316 | 0.129 | -0.0364 | 0.224 | 0.746 | 0.263 | 1.08 | 6.38 (inactive) | 0.56 | -0.0296

Source: PubChem BioAssay
